Data taken from PubChem BioAssay AID1159580 (chemical genetic matrix, 2015).
Out of some 5,500 compounds screened, about 2,000 (36%) were called active. Roughly 18% stayed inconclusive and do not appear here. No stated cut-off is given here; in the data, active means normalized growth mostly below about 0.91 (no sharp cut-off); inconclusive means no clear call, values can overlap the other calls; inactive means mostly above about 0.92. The list shows a part of the results.

Assay: chemical genetic growth profiling, strain panel (AID 1159580);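 further: tested at 20 µM; growth read once vehicle control cultures reached saturation at 30 °C; 1 = growth at the plate median or of vehicle wells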
Conditions: S. cerevisiae deletion strains, growth OD

Measured: normalized growth

CC[C@H](C)C(=O)O[C@H]1CCC=C2C=C[C@H](C)[C@H](CC[C@@H]3C[C@@H](O)CC(=O)O3)[C@H]21
inactive: locus YAL040C, strain CLN3, stronger effect = lower value 1.01 | locus YCL061C, strain MRC1 (second series), stronger effect = lower value 0.995 | locus YDR363W, strain ESC2, stronger effect = lower value 1.02 | locus YER002W, strain NOP16, stronger effect = lower value 0.976 | locus YJR075W, strain HOC1, stronger effect = lower value 0.988 | locus YNL128W, strain TEP1, stronger effect = lower value 0.947 | locus YNL175C, strain NOP13, stronger effect = lower value 0.985 | locus YNL197C, strain WHI3, stronger effect = lower value 0.987 | locus YNL224C, strain SQS1, stronger effect = lower value 0.98 | locus YNL322C, strain KRE1, stronger effect = lower value 0.995 | locus YOR083W, strain WHI5 (second series), stronger effect = lower value 0.999 | locus YPL241C, strain CIN2, stronger effect = lower value 0.994
